Assay outcomes: PubChem BioAssay, several laboratories
A selection: hits, their analogues and other compounds. The true share with any hit is near 10%.
HCT116 PTEN-null: PTEN-deleted cell growth suppression; viability, % at 10 µM; HCT116 PTEN-null viability, CellTiter-Glo, 60 h; hits give low values; actives 1.2% (n = 140,000);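 active = viability at or below a set limit, 4 SD under the median of all tested compounds, cut at about 3.7% in these data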;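 note: PTEN knockout HCT116 line with beta catenin targeted HCT116 as companion control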
Lmaj promast: reduces viability of Leishmania major promastigotes; actives 9% (n = 200,000); AID 1063; inhibition, % at 10 µM; resazurin fluorescence viability; in the data active = inhibition above about 50%;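 note: promastigotes grown with compound for 44 hours at 28 °C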
ROMK mod: modulators of human ROMK potassium channel | Tet-inducible ROMK, thallium flux fluorescence; actives lie on both sides | B-score at 10 µM | actives 2% (n = 130,000) | AID 1918;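 active = signal ratio slope over the read window, or its plate-corrected B-score, at least 3 SD from the plate mean, either direction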;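 note: B-score of the F/F0 ratio slope over 7 to 12 s after thallium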
Target sequence (P48048 whole entry, looked up): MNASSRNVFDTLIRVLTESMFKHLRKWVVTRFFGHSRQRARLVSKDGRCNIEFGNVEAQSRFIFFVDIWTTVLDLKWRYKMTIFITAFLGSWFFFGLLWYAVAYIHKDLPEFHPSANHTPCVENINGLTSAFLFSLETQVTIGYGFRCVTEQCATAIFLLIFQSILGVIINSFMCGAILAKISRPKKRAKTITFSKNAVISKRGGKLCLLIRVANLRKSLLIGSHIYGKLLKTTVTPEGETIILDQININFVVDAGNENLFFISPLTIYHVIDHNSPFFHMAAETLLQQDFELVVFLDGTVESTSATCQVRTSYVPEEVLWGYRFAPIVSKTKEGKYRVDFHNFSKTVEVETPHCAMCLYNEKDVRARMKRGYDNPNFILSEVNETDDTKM
p97 inhibitor: inhibitors of human p97 ATPase; actives 0.42% (n = 220,000); AID 1481; recombinant p97 ATPase, Kinase-Glo ATP luminescence, 3 h; inhibition, % at 8 µM; in the data active = inhibition above about 15%
Insulin prom inh: TRM-6 insulin promoter activity inhibition; TRM-6 cells (human fetal islet line), insulin promoter-eGFP reporter, imaging; reporter expression induced with tamoxifen; inhibition, % at 2 µM; actives 0.9% (n = 130,000); AID 1273;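 active = inhibition above the mean plus 3 SD, with well images judged a real hit on visual review, cut at about 60% in these data, passing the limit was not always enough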
HCT116 bCat-KO: beta-catenin-lacking colon tumor cell growth suppression; HCT116 beta-catenin knockout viability, CellTiter-Glo, 60 h; hits give low values; actives 1.5% (n = 140,000); viability, % at 10 µM;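 active = viability at or under a set limit, the compound median less 4 SD, cut at about 6% in these data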
Numbers stand for hits; . = inactive; / = not tested or not shown.

SMILES | HCT116 PTEN-null | Lmaj promast | ROMK mod | p97 inhibitor | Insulin prom inh | HCT116 bCat-KO
CCCCCCCn1c(=O)c(C(=O)Nc2cnccn2)c(O)c2ccccc21 | / | / | / | . | / | /
CCOC(=O)C(O)(c1ccc(N(C)C(=O)COc2ccccc2)cc1)C(F)(F)F (stereo not given) | / | . | / | . | . | /
Clc1ccc(CSC(Cn2ccnc2)c2ccc(Cl)cc2Cl)cc1 (stereo not given) | . | 99 | / | . | . | .
Cc1cc(S(=O)(=O)NC(C)C)ccc1OCC(=O)N1CCN(Cc2ccc3c(c2)OCO3)CC1 | . | 96 | . | . | . | .
CC(C)NS(=O)(=O)c1ccc(OCC(=O)N2CCN(Cc3ccc4c(c3)OCO4)CC2)c(Cl)c1 | . | 56 | . | . | . | .
Oc1cccc(/C=N/NP(=S)(c2ccccc2)c2ccccc2)c1 | . | 83 | . | . | / | .
O=C1NC(=O)C(CCc2ccncc2)(Cc2cccc(Cl)c2Cl)C(=O)N1c1ccc(Br)cc1 (stereo not given) | . | 92 | / | . | / | .
O=c1c2ccccc2nc(CNc2ccccc2)n1-c1ccccc1 | / | / | . | . | / | /
COc1ccc(/C=C/C(=O)c2c(O)n(CCC3=CCCCC3)c(=O)[nH]c2=O)cc1 | . | 77 | / | . | / | .
CCCCCn1c(=O)c(C(=O)Nc2ccccc2S(N)(=O)=O)c(O)c2ccccc21 | / | 96 | . | . | . | /
NNc1n[nH]c(=S)n1N | / | / | . | . | / | /
COC(=O)c1ccccc1-n1c(C)nc2ccccc2c1=O | . | . | / | . | . | .
O=C(O)C1C2CCC(O2)C1C(=O)NC1CCCCC1 (stereo not given) | . | . | . | . | . | .
CCCCCCOc1ccc(CN2CCN(CCO)CC2)cc1 | . | 99 | / | . | . | .
NC(=O)c1c(NC(=O)c2ccc(S(=O)(=O)N(CCCl)CCCl)cc2)sc2c1CCCCC2 | . | . | . | . | . | .
CCCCOc1ccc(CC2C(=O)N(C)C(=O)N(C)C2=O)cc1 | . | . | . | . | / | .
COc1ccccc1CN1CCCC(C(=O)c2ccccc2SC)C1 (stereo not given) | / | 68 | . | . | / | /
CCCCCn1c(=O)c(C(=O)Nc2nc(CC(=O)OCC)cs2)c(O)c2ccccc21 | / | 90 | . | . | . | /
O=[N+]([O-])c1cccc(CN2CCN(Cc3ccc(Cl)cc3)CC2)c1 | / | 85 | . | . | / | /
CC1(C)CN=C(NCc2ccccc2Cl)S1 | . | . | / | . | . | .
Clc1ccc(COC(Cn2ccnc2)c2ccc(Cl)cc2Cl)cc1 (stereo not given) | . | 98 | / | . | . | .
COc1ccc(C(=O)CN2CCOCC2)cc1F | . | . | . | . | 82 | .
O=C(c1c[nH]c2ccc(S(=O)(=O)N3CCOCC3)cc2c1=O)N1CCC2(CC1)OCCO2 | / | . | . | . | . | /
O=C1/C(=C\c2cc3c(cc2Cl)OCO3)N2CCC1CC2 | . | 73 | / | . | . | .
CSc1ccc(CN2CCN(C(=O)COc3cccc(C)c3)CC2)cc1 | / | 87 | . | . | / | /
SMILES | HCT116 PTEN-null | Lmaj promast | ROMK mod | p97 inhibitor | Insulin prom inh | HCT116 bCat-KO
O=C(COc1ccc(Br)cc1)N1CCN(C2CCCC2)CC1 | . | 93 | . | . | . | .
Fc1ccc2c(c1)nnn2C1CCN(Cc2ccccc2)CC1 | . | 75 | . | . | / | .
O=C1/C(=C/c2cc([N+](=O)[O-])ccc2Cl)N2CCC1CC2 | . | 74 | / | . | . | .
O=C(NC(=O)N1CCC2(CC1)OCCO2)c1ccc(Cl)cc1 | / | . | . | . | / | /
CN(C)c1nc(OCCNC(=O)COc2ccc(Cl)cc2Cl)nc(N2CCCCC2)n1 | . | . | / | . | . | .
O=C(O)c1cccc2nc3ccccc3nc12 | / | 100 | . | . | / | /
Cc1cc(S(=O)(=O)NCC(C)C)ccc1OCC(=O)N1CCN(Cc2ccccc2)CC1 | . | . | / | . | . | .
Cc1cc(C=C2C(=O)NC(=S)NC2=O)c(C)n1C1CCCC1 | / | 63 | . | . | / | /
CCCCOc1ccc(CN2CCN(CCO)CC2)cc1 | . | 89 | / | . | . | .
CCCCCn1c(=O)c(C(=O)Nc2cnccn2)c(O)c2ccccc21 | / | 98 | . | . | / | /
CCOC(=O)C(O)(c1ccc(N(CC)S(=O)(=O)c2ccc(C)cc2)cc1)C(F)(F)F (stereo not given) | . | 93 | . | . | . | .
Cc1ccc(OCC(=O)N2CCN(C3CCC(c4ccccc4)CC3)CC2)cc1 (stereo not given) | / | 57 | . | . | / | /
CCCCn1c(=O)c(C(=O)NCc2ccco2)c(O)c2ccccc21 | / | . | . | . | . | /
COc1cc(C)c(CN2CCN(c3ccccc3)CC2)cc1C | . | . | / | . | / | .
CC(C)c1oc(=O)cc2c1[C@@H](O)[C@H]1OC(=O)[C@@]3(C)C[C@@H](O)[C@@H](O)[C@@]2(C)C13 (stereo not given in full) | . | . | . | . | . | .
O=C(O)c1[nH]c(=O)[nH]c(=O)c1F | / | / | / | . | / | /
O=C1/C(=C\c2ccc(Cl)c(Cl)c2)N2CCC1CC2 | / | / | / | . | / | /
CCCCOc1ccc(CN2CCN(CC)CC2)cc1 | . | 86 | / | . | . | .
O=C1/C(=C\c2ccc(Cl)cc2Cl)N2CCC1CC2 | / | / | . | . | / | /
O=C(COc1ccc(Br)cc1)N1CCN(Cc2c[nH]c3ccccc23)CC1 | . | . | . | . | . | .
CCCCn1c(=O)c(C(=O)NCc2ccncc2)c(O)c2ccccc21 | . | 89 | . | . | . | .
CN1CCN(C(=O)COc2ccc(Oc3ccccc3)cc2)CC1 | / | . | . | . | / | /
COC(=O)C(O)(c1c(C)[nH]c2ccccc12)C(F)(F)F (stereo not given) | . | . | / | . | . | .
Cc1ccc(CN2CCN(Cc3ccccc3)CC2)cc1 | / | . | . | . | . | /
CCCCCCn1c(=O)c(C(=O)Nc2nnc(C)s2)c(O)c2ccccc21 | / | . | . | . | . | /
SMILES | HCT116 PTEN-null | Lmaj promast | ROMK mod | p97 inhibitor | Insulin prom inh | HCT116 bCat-KO
O=[N+]([O-])c1cc(-n2cnnn2)c(O)c([N+](=O)[O-])c1 | / | / | / | . | / | /
CSc1ccc(CN2CCN(Cc3ccccc3Cl)CC2)cc1 | / | 82 | . | . | . | /
O=C1/C(=C/c2cc3c(cc2Cl)OCO3)N2CCC1CC2 | . | 92 | . | . | . | .
CC1(C)C(c2ccccc2)=NC(c2cccnc2)N1O (stereo not given) | . | . | . | . | . | .
CSc1ccccc1C(=O)C1CCCN(Cc2ccncc2)C1 (stereo not given) | / | 71 | . | . | / | /
COc1ccc(CNC(C)Cc2cccs2)cc1 (stereo not given) | / | 77 | . | . | / | /
CCc1ccc(OCC(=O)N2CCN(Cc3ccc4c(c3)OCO4)CC2)cc1 | / | 83 | . | . | / | /
COc1ccc(NC(=O)c2cn(CCC#N)nc2-c2cccc([N+](=O)[O-])c2)cc1 | / | / | / | . | / | /
O=C(COc1ccccc1)N1CCN(C2CC3CCC2C3)CC1 (stereo not given) | . | 72 | . | . | . | .
c1ccc(Cn2ccnc2)cc1 | . | . | / | . | . | .
CC(C)[C@]12O[C@H]1[C@@H]1O[C@]13[C@]1(O[C@H]1C[C@H]1C4=C(CC[C@@]13C)C(=O)OC4)[C@@H]2O | / | / | / | . | / | /
CC1CCC/C=C/C2CC(O)CC2C(O)/C=C/C(=O)O1 (stereo not given) | . | . | . | . | . | 2.8
